Reference: the OligoGym collection

Experiments:
Assay in all cases: pooled miR-30 sensor sort-seq; sequence = guide strand
Conditions in all cases: shRNA
DSPP = target: DSPP
DQX1 = target: DQX1
DPRX = target: DPRX
DUSP3 = target: DUSP3
DUSP5 = target: DUSP5
EAPP = target: EAPP
EEF1B2 = target: EEF1B2
EHD3 = target: EHD3
EID2B = target: EID2B
EHMT2 = target: EHMT2

Sequence: TTTCTCTTGCTGTTGATCTGAG
- sensor-assay potency score (higher = more potent) (DSPP): -0.329

Sequence: TTGCTGCTGTCTGACTTGCTGT
- sensor-assay potency score (higher = more potent) (DSPP): -1.02

Sequence: TTGCTCGCAATCGTCTTGCCTC
- sensor-assay potency score (higher = more potent) (DQX1): -0.154

Sequence: TTTAGTAGTAACACCAGGGAGC
- sensor-assay potency score (higher = more potent) (DQX1): -0.54

Sequence: TTCTGATAGTATGACACCCAGA
- sensor-assay potency score (higher = more potent) (DQX1): -1.09

Sequence: TTTTGCTCTGTGATTCTTGAAC
- sensor-assay potency score (higher = more potent) (DPRX): -0.966

Sequence: TTACTGTCACTATCACTGCTGT
- sensor-assay potency score (higher = more potent) (DSPP): -0.164

Sequence: TAGTGTGTCTGCATTTCTCAGG
- sensor-assay potency score (higher = more potent) (DPRX): -0.247

Sequence: TTTTTGATGAATATGCTTGCAT
- sensor-assay potency score (higher = more potent) (DPRX): 0.217

Sequence: TACTATCTGAATTTTGACCTAT
- sensor-assay potency score (higher = more potent) (DSPP): 0.43

Sequence: TTGCTTCTTAGTGAACATGGTT
- sensor-assay potency score (higher = more potent) (DPRX): -0.403

Sequence: TATAAAGGCTTCATACACCTGG
- sensor-assay potency score (higher = more potent) (DQX1): 0.178

Sequence: TATGTAGAAAAACTCTTCCCTC
- sensor-assay potency score (higher = more potent) (DSPP): -0.0837

Sequence: TATATATTAGGATCTCGGCAGC
- sensor-assay potency score (higher = more potent) (DPRX): -0.886

Sequence: TTTCCTGTGTGAATGCATCTGG
- sensor-assay potency score (higher = more potent) (DPRX): 0.364

Sequence: TACTTGAGGTCCATCTTCTTGG
- sensor-assay potency score (higher = more potent) (DSPP): -0.264

Sequence: TTTTTCGACATGTCTCTCCAGT
- sensor-assay potency score (higher = more potent) (DSPP): -0.00978

Sequence: TTGTCTGTACTGTTATTGCTTC
- sensor-assay potency score (higher = more potent) (DSPP): -0.739

Sequence: TATTCTTATCAGTATTTCCATT
- sensor-assay potency score (higher = more potent) (DSPP): -0.803

Sequence: TTCACTGCTATCACTGCTGTTG
- sensor-assay potency score (higher = more potent) (DSPP): -0.29

Sequence: TTTCTGAATTAGCATCATCATT
- sensor-assay potency score (higher = more potent) (DSPP): -1.5

Sequence: TTTATCCTCTTTACCTTCGTTG
- sensor-assay potency score (higher = more potent) (DSPP): -0.331

Sequence: TTTTAGTAGTAACACCAGGGAG
- sensor-assay potency score (higher = more potent) (DQX1): -0.895

Sequence: TTCTGGAGCAGGCTGGTCCAGG
- sensor-assay potency score (higher = more potent) (DQX1): -1.18

Sequence: TTGCTATCACTGCTGTTGCTGC
- sensor-assay potency score (higher = more potent) (DSPP): -0.741

Sequence: TTGGACAACAGCGACATCCTCA
- sensor-assay potency score (higher = more potent) (DSPP): 0.0891

Sequence: TTCTTAGTGAACATGGTTCGTT
- sensor-assay potency score (higher = more potent) (DPRX): 0.0305

Sequence: TCTTAGTGAACATGGTTCGTTT
- sensor-assay potency score (higher = more potent) (DPRX): -0.457

Sequence: TAGGATTGTAAACACTTCGGAG
- sensor-assay potency score (higher = more potent) (DQX1): -0.968

Sequence: TTTTGATGAATATGCTTGCATT
- sensor-assay potency score (higher = more potent) (DPRX): -1.14

Sequence: TTGAATCTCAGAAACAATGGAA
- sensor-assay potency score (higher = more potent) (DQX1): 0.304

Sequence: TTCACTTGTATTACCCTCGTTT
- sensor-assay potency score (higher = more potent) (DSPP): 0.22

Sequence: TGTGATGCCGGAGTCCTTGTAG
- sensor-assay potency score (higher = more potent) (DUSP3): 0.0865

Sequence: ATTCCGAGTAGAAAGTCTCATA
- sensor-assay potency score (higher = more potent) (DUSP5): -1.1

Sequence: TAGCGCGCCGACACCGCGCCGC
- sensor-assay potency score (higher = more potent) (DUSP5): -0.777

Sequence: TCCATTTGTAGTGTAGGTGGGT
- sensor-assay potency score (higher = more potent) (DUSP5): -0.0708

Sequence: TCCTCTCGCAGCTTCTGCCAGT
- sensor-assay potency score (higher = more potent) (DUSP5): -1.18

Sequence: TTGTAGAAGTTGGCATTGGTGT
- sensor-assay potency score (higher = more potent) (DUSP3): -0.415

Sequence: TTTCTTCCACATCTGTCTCTGC
- sensor-assay potency score (higher = more potent) (EAPP): -0.196

Sequence: TCAATGAAGTCGGCAGCCCTTT
- sensor-assay potency score (higher = more potent) (DUSP3): -0.941

Sequence: TTTGAGGAAGTAGACCCGCGGG
- sensor-assay potency score (higher = more potent) (DUSP5): -0.969

Sequence: TTGAGTGGGTAGGCACCGGTGC
- sensor-assay potency score (higher = more potent) (DUSP5): -0.999

Sequence: TTACATCCACGCAACACTCAGG
- sensor-assay potency score (higher = more potent) (DUSP5): -0.32

Sequence: TATATCTTAGAACCTCCTCTTT
- sensor-assay potency score (higher = more potent) (EAPP): -0.803

Sequence: TACAGTAGTCAGCACATGCTGT
- sensor-assay potency score (higher = more potent) (DUSP5): -0.0745

Sequence: ATGCATGGTAGGCACTTCCAAG
- sensor-assay potency score (higher = more potent) (DUSP5): -1.82

Sequence: ATTCTTTTGAGCCAAAGCCTGG
- sensor-assay potency score (higher = more potent) (DUSP3): -1.5

Sequence: TTCAGCACATGGGTGATGCCTA
- sensor-assay potency score (higher = more potent) (DUSP3): -0.601

Sequence: TATTGCTTCTTGAAAGTGGGAG
- sensor-assay potency score (higher = more potent) (DUSP5): 0.394

Sequence: TCTCACTCTCAATCTTCTCTTG
- sensor-assay potency score (higher = more potent) (DUSP5): -0.536

Sequence: TTTACATCCACGCAACACTCAG
- sensor-assay potency score (higher = more potent) (DUSP5): -1.07

Sequence: TTCATAAGGTAAGCCATGCAGA
- sensor-assay potency score (higher = more potent) (DUSP5): -0.386

Sequence: TTGGTCACCTGTACTGCTCTGT
- sensor-assay potency score (higher = more potent) (EAPP): 0.00284

Sequence: TAGCTGACATTTACCACTGGTT
- sensor-assay potency score (higher = more potent) (DUSP5): -0.934

Sequence: TAGAAAGTCTCATATCCCCCTT
- sensor-assay potency score (higher = more potent) (DUSP5): -0.306

Sequence: TTCCACATCTGTCTCTGCCTTC
- sensor-assay potency score (higher = more potent) (EAPP): 0.205

Sequence: TTTATATCTTAGAACCTCCTCT
- sensor-assay potency score (higher = more potent) (EAPP): 0.652

Sequence: TGTAGCTGACATTTACCACTGG
- sensor-assay potency score (higher = more potent) (DUSP5): 0.536

Sequence: TTGACGTTGAGCGAGCCGCGCA
- sensor-assay potency score (higher = more potent) (DUSP5): -0.861

Sequence: TAGTGTAGGTGGGTCGCGCAGG
- sensor-assay potency score (higher = more potent) (DUSP5): -0.939

Sequence: TTCTGCTGAGCTCTGAGACTGT
- sensor-assay potency score (higher = more potent) (DUSP5): -0.115

Sequence: TCTGTCATTGAGCTGGCAGAGC
- sensor-assay potency score (higher = more potent) (DUSP3): -1.17

Sequence: TTGTAGTGTAGGTGGGTCGCGC
- sensor-assay potency score (higher = more potent) (DUSP5): -0.607

Sequence: TTAAAAACAAAAATCACAGTTG
- sensor-assay potency score (higher = more potent) (DUSP5): 0.309

Sequence: TAATTCAGCTTCCATCTCCTTT
- sensor-assay potency score (higher = more potent) (EAPP): -0.368

Sequence: TTCTGCCGCATCATGAGGTAGG
- sensor-assay potency score (higher = more potent) (DUSP3): -0.351

Sequence: TTGAGGAAGTAGACCCGCGGGC
- sensor-assay potency score (higher = more potent) (DUSP5): -0.647

Sequence: TTCATTACAAACATTGCTCTAT
- sensor-assay potency score (higher = more potent) (EAPP): 0.525

Sequence: TTCCCTGACACAGTCAATGAAG
- sensor-assay potency score (higher = more potent) (DUSP5): -1.14

Sequence: TTGGCGAGGAACTCGCACTTGG
- sensor-assay potency score (higher = more potent) (DUSP5): -0.725

Sequence: TTCAAAGTAAGCGCTGAGGTTG
- sensor-assay potency score (higher = more potent) (DUSP3): -0.662

Sequence: TAGTTTCTGCAGCTTGGGGATG
- sensor-assay potency score (higher = more potent) (DUSP3): -1.37

Sequence: TATCTGTTCCAACTTTATCATC
- sensor-assay potency score (higher = more potent) (EEF1B2): -1.68

Sequence: TTGAATGCTTCTGACGCACTCC
- sensor-assay potency score (higher = more potent) (EEF1B2): 0.113

Sequence: TTTCTTGGGATCCACCACCAGG
- sensor-assay potency score (higher = more potent) (EHD3): -1.36

Sequence: AAACTCGTCGTCGTCCAGCATG
- sensor-assay potency score (higher = more potent) (EHD3): -1.38

Sequence: TAACTAAACTGGCACAGCCTGC
- sensor-assay potency score (higher = more potent) (EID2B): -0.861

Sequence: TTCAGCACCACTCGCATCTTGT
- sensor-assay potency score (higher = more potent) (EHD3): -0.387

Sequence: TTGATGAGGTCGTTGAGCTTGC
- sensor-assay potency score (higher = more potent) (EHD3): 0.159

Sequence: TTTGTGGGCATCGAAGAGCAGA
- sensor-assay potency score (higher = more potent) (EHD3): -1.26

Sequence: TATCTTTGCAAAACCATCCTTT
- sensor-assay potency score (higher = more potent) (EID2B): -0.0384

Sequence: ATCCTTGTTGTCTAAGTCGAAG
- sensor-assay potency score (higher = more potent) (EHMT2): -1.84

Sequence: TGCAAACTCGTCGTCGTCCAGC
- sensor-assay potency score (higher = more potent) (EHD3): -1.01

Sequence: TTGATGACTTCTGAGAACTCAT
- sensor-assay potency score (higher = more potent) (EHD3): -0.245

Sequence: TTGCTCTGCTGGTCGCTCTGGA
- sensor-assay potency score (higher = more potent) (EHMT2): -0.425

Sequence: TAGAGCTTCAACTTCAGACTTG
- sensor-assay potency score (higher = more potent) (EHMT2): 0.68

Sequence: TAAGTCAGAAGTGTCTTGGGAC
- sensor-assay potency score (higher = more potent) (EID2B): 0.252

Sequence: TTGAGTTGAAGCGCAAACCACA
- sensor-assay potency score (higher = more potent) (EHMT2): -1.4

Sequence: TTGACGTCCACCTGTCCTGTGC
- sensor-assay potency score (higher = more potent) (EHMT2): -0.646

Sequence: TCGCGGAACAACAGCTGCCGGT
- sensor-assay potency score (higher = more potent) (EID2B): -1.55
